# Screens: PubChem, National Center for Advancing Translational Sciences (NCATS)
# mIDH1 inhibitor: qHTS for Inhibitors of mutant isocitrate dehydrogenase 1 (IDH1): qHTS. actives 0.093% (n = 390,000). Isocitrate dehydrogenase [NADP] cytoplasmic (Homo sapiens), O75874. Potency, µM (series often up to 76.6 µM), for the others: top-dose activity change, negative = inhibition, most hits filed as inhibitors. IDH1-R132H enzyme, NADPH consumption, diaphorase/resazurin fluorescence; note: potency is the fitted concentration of half-maximal effect; % is set by controls: 0 for no effect and ±100 for the full control effect; nearly all actives have a fitted effect of over 65% in size
# Target sequence (O75874 whole entry R132H, stated change not applied): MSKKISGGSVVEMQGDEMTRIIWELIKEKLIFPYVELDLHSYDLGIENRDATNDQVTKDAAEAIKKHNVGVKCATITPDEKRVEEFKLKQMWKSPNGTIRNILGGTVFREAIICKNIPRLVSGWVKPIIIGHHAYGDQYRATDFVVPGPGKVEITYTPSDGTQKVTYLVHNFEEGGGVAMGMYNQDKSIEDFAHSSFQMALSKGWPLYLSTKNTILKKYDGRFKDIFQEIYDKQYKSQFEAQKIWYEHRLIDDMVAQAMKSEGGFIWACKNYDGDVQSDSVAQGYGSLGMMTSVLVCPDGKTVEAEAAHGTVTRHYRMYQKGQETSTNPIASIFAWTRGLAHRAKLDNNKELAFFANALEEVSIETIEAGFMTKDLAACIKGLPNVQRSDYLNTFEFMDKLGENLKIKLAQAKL
#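 IDH1-R132H (0.5 ug/mL) preincubated 30 min with compound, then NADPH (0.016 mM) and alpha-KG (2 mM) added; 80 min at RT, pH 7.5. Remaining NADPH coupled via diaphorase/resazurin to fluorescence (540/590 nm); concentration-response curves normalized to no-enzyme control.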
# B2AR arrestin: qHTS assay of beta-arrestin-biased ligands of beta2-adrenergic receptor | Beta-2 adrenergic receptor (Homo sapiens), P07550 | beta-arrestin recruitment to beta2AR, cell-based reporter | Potency, µM (titrated, usually from 46.1 µM), without a hit: at the highest dose activation, actives largely listed as activators | actives 0.02% (n = 330,000) | AID 492947, 2010;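 note: potency is the fitted concentration of half-maximal effect; 0% = DMSO controls and full agonism = EC100 isoproterenol or metaproterenol; nearly all actives have a fitted effect of over 65% in size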
# Integrin act MD: qHTS for Activators of Integrin-Mediated Alleviation for Muscular Dystrophy; alpha7betagal myoblasts, beta-gal FDG fluorescence, 48 h; Potency, µM (highest dose often 38.3 µM), for the others: at the top dose activation, usual class: activators; AID 624291, 2012; actives 0.064% (n = 350,000);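 note: potency is the fitted concentration of half-maximal effect; 100% = response of the positive control SU9516; nearly all actives have a fitted effect of over 60% in size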
#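 Alpha7betagal+/- myoblasts (passage 13) were plated 16-24 hr, then exposed to compounds (1:260 dilution of DMSO stock) for 48 hours at 37C. After MPER lysis, β-galactosidase reporter activity was read as FDG fluorescence (ex 480/em 540) after 30 minutes.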
# D3 antag: qHTS of D3 Dopamine Receptor Antagonist: qHTS | D(3) dopamine receptor (Homo sapiens), P35462 | D3R cells, DiscoveRx beta-arrestin luminescence, antagonist mode; stronger effect = lower value | max response, negative = inhibition, % | actives 2.5% (n = 360,000) | AID 652054, 2013; in the data active = max response below about -50%; inconclusive = no clear call, values can overlap the other calls; note: % is set by controls: 0 for no effect and ±100 for the full control effect
#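 Cells expressing the human receptor were seeded at 1500 cells/well, incubated overnight at 37 degrees C in 5% CO2, then exposed to library compounds with dopamine controls for 90 minutes at 37 degrees C before luminescent detection.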
# D3 ag: qHTS of D3 Dopamine Receptor Agonist: qHTS; max activation, %; actives 0.58% (n = 410,000); D3R DiscoveRx beta-arrestin cells, luminescence, 90 min; in the data active = max activation above about 30%; note: 0% is about no effect
#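 Agonist-mode cell screen: cells plated at 1500/well and incubated overnight at 37 °C, then exposed to library compounds for 90 min at 37 °C. Detection reagent was added for 30–60 min at room temperature, and luminescence was read.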
# Numbers without * were called inactive; ? = inconclusive; nt = no result given. Compounds with a hit are over-represented: about 2.9% of the library has one in this group of screens. Unless noted, calls come from the whole dose curve; as a rule, active = well fitted curve in the direction sought with a large enough effect; inconclusive = small, poorly fitted or top-dose-only effect, or another doubt; inactive = no such curve, though single readings can be large; an effect the other way counts as inactive or inconclusive.
SMILES,mIDH1 inhibitor,B2AR arrestin,Integrin act MD,D3 antag,D3 ag
O=C(c1cc(-c2ccccn2)nc2c(Cl)cccc12)N1CCN(C(=O)C2CCCO2)CC1 (configuration not stated),3%,0%,-1%,-51*,1
O=C(COC(=O)CN1C(=O)C2CCCCC2C1=O)NNC(=O)c1ccc(Cl)cc1 (configuration not stated),10%,0%,-14%,-75*,-3
CCOC(=O)c1cnc2ccc(OC(F)(F)F)cc2c1Nc1ccccc1C(=O)O,11%,nt,nt,nt,31*
CN(Cc1nc(-c2ccccc2)no1)C(=O)c1ccc2c(c1)OCO2,9%,0%,8%,-50*,-7
O=C(c1ccc(F)cc1)C1CCN(Cc2ccccc2F)CC1,-1%,nt,-20%,-112*,-5
CCCN1CCC(=O)N([C@H](COc2ccccc2)CC(C)C)CC1,6%,0%,-8%,-58*,-39
O=c1c2ccccc2nc(SCCN2CCCCC2)n1CCc1ccccc1,-1%,0%,-46%,-56*,-10
CNCCC(Oc1ccccc1OC)c1ccccc1 (configuration not stated),27%,nt,nt,8,-16
COc1ccc(C(NC(=O)C2CCN(Cc3ccc(Oc4ccccc4)cc3)CC2)c2ccccn2)cc1 (configuration not stated),nt,nt,nt,-55*,-26
O=C(NC(c1ccccc1)c1ccsc1)C1CCN(Cc2ccc(Oc3ccccc3)cc2)CC1 (configuration not stated),nt,nt,nt,-100*,-19
CC1=C(SCc2ccccc2)C(=O)c2ccccc2C1=O,0%,nt,-73%,-89*,-15
CC(C)(C)c1ccc(C(=O)Nc2ccc(-c3nc4cc(Cl)ccc4o3)cc2)cc1,-16%,nt,nt,nt,-11
CN(C)CCCN(C(=O)CCOc1ccccc1)c1nc2ccc(F)cc2s1,5%,0%,-59%,-91*,-24
Cc1ccccc1Cn1c2ccccc2c2cnn(CC(=O)NC(C)CCc3ccccc3)c(=O)c21 (configuration not stated),-15%,nt,nt,nt,-6
COc1ccc(-n2nnnc2C(c2cccs2)N2CCN(C/C=C/c3ccccc3)CC2)cc1 (configuration not stated),nt,nt,nt,-60*,-23
CC(=O)c1ccc(Nc2ccc3cc(S(=O)(=O)N4CCCC4)ccc3n2)cc1,1%,nt,nt,nt,0
CC1(C)CC(=O)C2=C(C1)OC(N)=C(C#N)C21CCN(Cc2ccccc2)CC1,4%,0%,-17%,-21,12
COc1ccc(C(c2nnnn2C2CCCCC2)N2CCN(C/C=C/c3ccccc3)CC2)cc1 (configuration not stated),nt,nt,nt,-84*,-17
C=CCNCCOc1ccccc1-c1ccccc1,8%,0%,-4%,-64*,-17
N#CC1=C(S)N=C(N)C(c2nc(-c3ccccc3)cs2)C12CCCCC2 (configuration not stated),-18%,9%,7%,-20,-7
COc1cccc(NC(=O)CSc2nnc(NC(=O)C3CC3)s2)c1,-8%,0%,5%,-57*,0
CCOC(=O)C1(C)/C(=N/Nc2ccccc2OC)C(=O)C(=O)N1c1ccccc1 (configuration not stated),12%,0%,-24%,-16,3
CN(CCCNC(=O)c1ccc(/C=N/O)nc1)CCCN(C)Cc1ccccc1,10%,0%,-18%,-28,-9
O=C(COC(=O)/C=C/c1ccc(C(F)(F)F)cc1)NC1CC1,1%,0%,7%,-64*,-1
CCn1nc(C(=O)OCC(=O)Nc2nc(-c3ccc(OC)cc3)cs2)c2ccccc2c1=O,9%,0%,-12%,90,35*
SMILES,mIDH1 inhibitor,B2AR arrestin,Integrin act MD,D3 antag,D3 ag
C=C1CC[C@H](O)C/C1=C\C=C1/CCC[C@]2(C)[C@@H]([C@H](C)CCCC(C)C)CC[C@@H]12,nt,nt,nt,nt,6
COCCN(CCOC)S(=O)(=O)c1ccc(C(=O)Nc2nnc(C3CC3)o2)cc1,2%,-1%,-29%,-53*,-14
COc1ccc(C2NC(=O)C(C#N)=C(S)N2c2ccccc2)cc1OC (configuration not stated),6%,-1%,-8%,-14,-5
Cc1noc(C)c1COc1ccc(C(=O)Nc2ccccn2)cc1,-3%,0%,?,-11,4
CC1CCN(CC(O)COc2ccc(-c3ccccc3)cc2)CC1 (configuration not stated),1%,1%,?,-73*,-16
COc1ccc(NC(=O)N2CCCC(C(=O)NCc3ccccc3F)C2)cc1 (configuration not stated),0%,0%,-37%,2,-2
O=C(NCc1ccccc1)C1CCCN(S(=O)(=O)c2cccc3nsnc23)C1 (configuration not stated),-4%,0%,13%,-7,-3
Cc1oc(-c2ccccc2)nc1CSc1nc2c(c(=O)[nH]1)CCC2,-2%,-1%,0%,152,27
CCCCN(CCCNC(=O)c1cc(Nc2ccc(OC)c(OC)c2)nc2ccccc12)Cc1ccccc1,-8%,nt,nt,nt,7
COc1ccc(/C=N/NC(=O)CN2CCS(=O)(=O)CC2)cc1,6%,0%,7%,-52*,2
O=C1CCN(Cc2ccccc2)C=C1C(=O)c1ccccc1,-2%,nt,0%,-20,47*
Cc1c(C(=O)NC(Cc2ccccc2)c2nc3ccccc3[nH]2)cccc1[N+](=O)[O-] (configuration not stated),-13%,11%,-9%,-25,-2
Cc1ccc(SC(CC(=O)c2ccc(F)cc2)C(=O)O)cc1 (configuration not stated),-3%,0%,24%,0,-1
O=C(c1c(F)cccc1F)N1CCN(CCOc2ccccc2)CC1,18%,0%,7%,?,9
Clc1cc(Br)ccc1OCCOCCN1CCCC1,3%,-1%,-60%,-81*,-18
CCOc1ccccc1NC(=O)N1CCC(C(=O)c2ccc(F)cc2)CC1,5%,0%,18%,-4,2
CSc1nnc(NC(=O)c2nc(S(=O)(=O)Cc3cccc(C)c3)ncc2Cl)s1,-1%,0%,-73%,-54*,-2
Clc1cc(Br)ccc1OCCCNCc1ccccc1,0%,-1%,-51%,-88*,-11
Cc1ccc(S(=O)(=O)c2nnn3c2nc(NC2CCCCCC2)c2sccc23)cc1C,10%,nt,nt,nt,23
COc1ccc(C(=O)N2CCCC(C)(C(=O)NS(=O)(=O)C3CC3)C2)cc1 (configuration not stated),nt,nt,nt,-53*,-13
CCOc1ccc(S(=O)(=O)Nc2cc(SCC(=O)O)c(O)c3ccccc23)cc1,6%,0%,-4%,-51*,-16
